For 14 molecules, composite z-score and z-score results are on record in PubChem BioAssay.

The subject of test [1] is Plasmodium falciparum Sir2 (PF13_0152, Sir2A). The test can be described thus: Plasmodium falciparum Sir2A binding compounds – biochemical, small-molecule microarray, 635 nm fluorescence, primary screen (AID 1098).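 Note: score merges spot fluorescence intensity with its signal-to-noise ratio.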 To be noted: fluorescence 635 nm, higher = more signal.
Test [2] in a line: probe aDKK1 binding to arrayed compounds – biochemical, biotinylated probe, 635/667 nm fluorescence, primary screen (AID 1099).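 Note: score merges 667nm spot fluorescence with signal to noise across triplicate slides; reference of the scale not given here.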 To be noted: small-molecule microarray, higher = more signal.
Test [3] is described as follows: probe aCHRDL2 binding to arrayed compounds – biochemical, biotinylated probe, 635/667 nm fluorescence, primary screen (AID 1100). The following applies: small-molecule microarray, higher = more signal.
Test [4] can be described thus: change in splice reporter luminescence, either direction, cell-based, HEK293, spliceosome inhibition project, primary screen (AID 1101).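 Note: HEK293 cells carrying a splicing-competent luciferase reporter gene; test concentration not given here.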 The following applies: HEK293 splicing luciferase reporter, 24 h, higher = more signal, called active from +8 up or from −8 down.
In test [5] the target is Fibroblast growth factor 10 (Homo sapiens) (UniProt O15520). The test can be described thus: compounds binding fibroblast growth factor 10 – biochemical, small-molecule microarray, 635 nm fluorescence, primary screen (AID 1102). To be noted: FGF10 binding, fluorescence 635 nm, higher = more signal.
The test system of test [6] is glycogen synthase kinase-3 (GSK3A per assay name; protocol says GSK3B). The test can be described thus: compounds binding glycogen synthase kinase-3 – biochemical, small-molecule microarray, 635 nm fluorescence, GSK3A, primary screen (AID 1103). Note: the record names both GSK3A and GSK3B. The following applies: fluorescence 635 nm, higher = more signal.
Test [7] has as its target Epidermal growth factor receptor (Homo sapiens) (UniProt P00533). The test can be described thus: compounds binding epidermal growth factor receptor – biochemical, small-molecule microarray, 635 nm fluorescence, primary screen (AID 1104).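 Note: score merges 667 nm emission intensity with spot signal to noise over triplicate slides.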 To be noted: EGFR binding, higher = more signal.
For test [8], the target named is Follistatin-related protein 3 (Homo sapiens) (UniProt O95633). The test can be described thus: compounds binding follistatin-related protein 3 – biochemical, small-molecule microarray, 635 nm fluorescence, primary screen (AID 1105).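 Note: score merges emission near 667 nm and signal to noise per printed spot across three slides.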 The following applies: FSTL3 binding, higher = more signal.
The target of test [9] is Dickkopf-related protein 1 (Homo sapiens) (UniProt O94907). The test can be described thus: small molecules binding DKK1 protein – biochemical, small-molecule microarray, 635 nm fluorescence scan, primary screen (AID 1106).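 Note: score merges emission near 667 nm with signal to noise over three replicate slides.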 To be noted: higher = more signal.
Test [10] has as its system Inhibin beta A chain (activin A). The test can be described thus: small molecules binding activin A – biochemical, small-molecule microarray, 635 nm fluorescence scan, primary screen (AID 1107).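 Note: mouse activin A protein probed at 4.33 µg/mL on printed slides; score merges bound-protein fluorescence near 667 nm with spot signal-to-noise.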 To be noted: INHBA, higher = more signal.

Activity calls are given as the source filed them.

Epidermal growth factor receptor (Homo sapiens), sequence (P00533 whole entry, looked up): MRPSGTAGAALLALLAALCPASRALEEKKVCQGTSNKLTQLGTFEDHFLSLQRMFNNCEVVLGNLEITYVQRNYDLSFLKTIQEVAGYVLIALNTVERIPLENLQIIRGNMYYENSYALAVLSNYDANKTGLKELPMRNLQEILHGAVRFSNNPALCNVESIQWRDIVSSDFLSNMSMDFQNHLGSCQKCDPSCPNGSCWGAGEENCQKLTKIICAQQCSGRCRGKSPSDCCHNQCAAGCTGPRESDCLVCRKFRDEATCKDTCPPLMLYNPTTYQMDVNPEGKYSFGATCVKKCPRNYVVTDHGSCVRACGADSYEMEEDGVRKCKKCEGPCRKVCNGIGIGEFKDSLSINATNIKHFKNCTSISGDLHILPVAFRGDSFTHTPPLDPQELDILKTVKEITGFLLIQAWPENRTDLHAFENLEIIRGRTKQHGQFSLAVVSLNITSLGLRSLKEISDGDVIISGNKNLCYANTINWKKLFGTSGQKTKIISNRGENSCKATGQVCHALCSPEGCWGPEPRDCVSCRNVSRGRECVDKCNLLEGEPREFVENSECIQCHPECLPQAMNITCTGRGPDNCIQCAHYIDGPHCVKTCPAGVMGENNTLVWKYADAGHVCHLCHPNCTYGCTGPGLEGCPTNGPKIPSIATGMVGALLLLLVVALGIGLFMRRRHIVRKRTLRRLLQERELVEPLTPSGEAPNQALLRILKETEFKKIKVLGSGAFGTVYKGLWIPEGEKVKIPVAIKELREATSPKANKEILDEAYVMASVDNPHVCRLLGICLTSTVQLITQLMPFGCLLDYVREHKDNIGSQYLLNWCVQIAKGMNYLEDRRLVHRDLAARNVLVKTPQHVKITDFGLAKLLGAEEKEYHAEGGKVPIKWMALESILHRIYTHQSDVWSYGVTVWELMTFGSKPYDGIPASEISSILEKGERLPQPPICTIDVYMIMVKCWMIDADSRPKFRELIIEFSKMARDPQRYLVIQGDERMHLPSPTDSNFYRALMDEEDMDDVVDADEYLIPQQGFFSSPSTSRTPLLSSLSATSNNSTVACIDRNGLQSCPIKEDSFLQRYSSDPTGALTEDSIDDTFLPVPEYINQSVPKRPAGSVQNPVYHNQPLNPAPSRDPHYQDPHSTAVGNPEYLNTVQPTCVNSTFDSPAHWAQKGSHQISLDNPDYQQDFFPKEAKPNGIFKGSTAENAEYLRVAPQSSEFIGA
Fibroblast growth factor 10 (Homo sapiens), sequence (O15520 whole entry, looked up): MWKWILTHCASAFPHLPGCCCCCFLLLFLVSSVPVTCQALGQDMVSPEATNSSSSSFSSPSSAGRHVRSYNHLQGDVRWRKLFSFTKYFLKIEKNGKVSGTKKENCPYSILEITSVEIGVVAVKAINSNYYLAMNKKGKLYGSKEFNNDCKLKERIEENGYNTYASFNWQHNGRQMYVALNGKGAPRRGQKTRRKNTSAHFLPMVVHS
Dickkopf-related protein 1 (Homo sapiens), sequence (O94907 whole entry, looked up): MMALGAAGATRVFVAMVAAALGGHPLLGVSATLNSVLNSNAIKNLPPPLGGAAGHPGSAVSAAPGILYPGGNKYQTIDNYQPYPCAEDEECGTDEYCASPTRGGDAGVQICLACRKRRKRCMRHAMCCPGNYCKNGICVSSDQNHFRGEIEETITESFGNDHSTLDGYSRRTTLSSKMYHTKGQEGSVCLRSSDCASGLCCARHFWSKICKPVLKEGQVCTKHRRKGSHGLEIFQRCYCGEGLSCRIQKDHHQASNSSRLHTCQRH
Follistatin-related protein 3 (Homo sapiens), sequence (O95633 whole entry, looked up): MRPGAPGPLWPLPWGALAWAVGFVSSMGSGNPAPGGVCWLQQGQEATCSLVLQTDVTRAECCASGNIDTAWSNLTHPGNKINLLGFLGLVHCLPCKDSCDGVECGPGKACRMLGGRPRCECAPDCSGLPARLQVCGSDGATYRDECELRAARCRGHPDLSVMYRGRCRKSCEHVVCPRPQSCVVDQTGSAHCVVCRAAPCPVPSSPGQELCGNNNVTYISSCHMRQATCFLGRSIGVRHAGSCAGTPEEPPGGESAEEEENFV

`O=C1N(Cc2ccccc2)c2ccccc2C[C@@]12N=C(c1ccc(OCCCO)cc1)O[C@H]2c1ccccc1`: the composite z-score is -0.0351 in test [1]; 0.184 in [2]; 0.923 in test [3]; 0.457 in test [5]; 0.977 in test [6]; 0.282 in test [7]. The composite z-score in test [8] was 0.319; in test [9], -0.648; in test [10], 0.295. Besides, the z-score in test [4] is -0.521 (inactive).
On to `COCCOC(=O)N1C(=O)[C@@]2(c3cc(C#CCNC(N)=O)ccc31)[C@H](C(=O)Nc1nc3ccccc3s1)[C@H]1C(=O)O[C@H](c3ccccc3)[C@H](c3ccccc3)N1[C@@H]2c1ccc(O)cc1`, for which the composite z-score in test [1] amounted to 0.576; in test [2], 0.406; in [3], 0.774; in test [5] it was 0.777; in test [6], 1.06; in [7], 0.195. Moreover, the composite z-score in test [8] stood at 0.783; in test [9] it was 0.393; in test [10], 0.719. For the same molecule, the z-score in [4] was 1.05 (inactive).
In the case of `COC(=O)C(CC#Cc1ccc2c(c1)[C@]1(C(=O)N2)[C@H](C(N)=O)[C@H]2C(=O)O[C@H](c3ccccc3)[C@H](c3ccccc3)N2[C@@H]1c1ccccc1OCCO)C(=O)OC`, the composite z-score was 1.39 in test [1]; -0.109 in [2]; 0.567 in test [3]; 0.785 in test [5]; 1.15 in [6]; -0.0452 in test [7]. Besides, the composite z-score in test [8] was 0.385; in [9], -0.151; in test [10] it was -0.278. Further, the z-score in [4] is 1.09 (inactive).
For the molecule `C=C(C(=O)CC[C@@H](OC(=O)c1ccccc1-c1ccccc1C(=O)O)c1cccc(OCCO)c1)C(C)C`, the composite z-score in [1] was 0.679; in [2], -0.318; in [3], -0.393; in test [5], 1.56; in [6] it was 0.133; in [7], -0.143. The composite z-score in [8] is 0.441; in test [9], 0.907; in test [10] it was 1.06. Besides, the z-score in test [4] is 0.436 (inactive).
Consider `C[C@]12C(=O)N(CCO)[C@@H]3C(=O)N(c4ccc(Cl)cc4)CC=CC31O[C@@H]1/C=C\CCCOC(=O)C12` (stereo not given in full), for which the composite z-score in [1] was -0.617; in test [2], -0.128; in test [3] it was 0.776; in test [5] it was -1.04; in test [6], -1.31; in test [7], -1.51. For the same molecule, the composite z-score in [8] was -1.03; in test [9] it was -1.53; in test [10] it was 0.847. Further, the z-score in [4] was 0.178 (inactive).
As for `C=C(CCCC)/C(=C/C[C@@H](OC(C)=O)c1ccc(OCCO)cc1)c1cc(C(=O)OC)ccc1OC`, the composite z-score is 1.14 in [1]; 0.0822 in [2]; 0.411 in [3]; 0.151 in test [5]; 0.244 in [6]; -0.597 in test [7]. In addition, the figures for the composite z-score in [8], in test [9] and in test [10] were -0.137, -0.348 and 0.763, respectively. Also, the z-score in test [4] was 0.374 (inactive).
As for `C=CCNC(=O)[C@H]1[C@@H]2C(=O)O[C@@H](c3ccccc3)[C@@H](c3ccccc3)N2[C@@H](c2ccc(O)cc2)[C@]12C(=O)Nc1ccccc12`, the composite z-score in test [1] was 0.524; in test [2] it was 0.46; in test [3], 0.501; in test [5], 0.28; in [6] it was -0.471; in test [7], -0.705. The figures for the composite z-score in test [8], in test [9] and in [10] were -0.693, -0.101 and 0.169, respectively. The z-score in test [4] was -0.592 (inactive).
Consider `CC(C)Cc1ccc(CN2CC[C@@H](NC(=O)c3ccccc3)C2)cc1`, for which the composite z-score in test [1] is 0.934; in test [2] it was -0.357; in [3] it was 0.0383; in test [5], -0.75; in test [6], -1.11; in test [7], -0.381. The composite z-score in [8] is -0.647; in test [9], -0.0332; in test [10], 0.631. For the same molecule, the z-score in test [4] is 1.03 (inactive).
In the case of `CC(C)(C)OC(=O)CC[C@]1(C(N)=O)N=C(c2ccc(OCCCO)cc2)O[C@H]1c1ccccc1N=[N+]=[N-]`, the composite z-score is 0.793 in [1]; 0.929 in [2]; 0.975 in test [3]; 1.5 in test [5]; -0.0657 in [6]; -0.204 in [7]. Moreover, the composite z-score in [8] is 0.0699; in test [9], -0.307; in test [10], 1.23. Further, the z-score in test [4] is -1.24 (inactive).
With `CC(C)N1CC=CC23O[C@@H]4/C=C\CCCOC(=O)C4[C@H]2C(=O)N(C(C)CO)[C@@H]3C1=O` (stereo not given in full), the composite z-score in test [1] is 0.748; in [2], -0.4; in test [3] it was 0.44; in test [5] it was -0.663; in [6], -1.02; in test [7], -0.962. For the same molecule, the figures for the composite z-score in test [8], in test [9] and in test [10] were -0.849, -1.35 and 0.493, respectively. Also, in [4], the z-score was -1.09 (inactive).
With `COc1ccc(-c2cc3c(c(CCc4ccccc4)n2)[Si](C(C)C)(C(C)C)O[C@H]3c2ccccc2)cn1`, the composite z-score in test [1] was -0.576; in [2] it was 0.0477; in test [3], -0.12; in test [5] it was 0.332; in test [6] it was -0.237; in test [7], -0.0109. Besides, the figures for the composite z-score in test [8], in test [9] and in [10] were 0.362, -0.0079 and 0.343, respectively. Further, the z-score in test [4] was -0.879 (inactive).
Turning to `COC(=O)[C@@]1(Cc2ccc(F)cc2)[C@H]2c3cc(C(=O)N(C)C)n(Cc4cccc5ccccc45)c3C[C@H]2CN1C(=O)c1ccccc1`, the composite z-score in [1] was 0.796; in test [2], 0.926; in test [3] it was 1.04; in test [5] it was 1.13; in test [6], 0.111; in test [7] it was -0.953. For the same molecule, the composite z-score in [8] is -0.242; in test [9] it was -1.02; in test [10], 0.644. In addition, the z-score in [4] is 0.551 (inactive).
Consider `COc1ccc([Si](C)(C)[C@H]2[C@H](CC(=O)N3CCC[C@H]3CO)O[C@@]3(C(=O)N(Cc4cccc(N5CCCCC5=O)c4)c4ccccc43)[C@@H]2C)cc1`, for which the composite z-score is 1.01 in test [1]; -0.297 in test [2]; -0.441 in test [3]; 1.3 in [5]; 1.21 in test [6]; 0.532 in test [7]. The composite z-score worked out at 1.26 in [8], 0.823 in test [9] and 0.248 in test [10]. The z-score in test [4] is 1.06 (inactive).
Take `CCCCC(=C=CC[C@@H](O)c1ccc(OCCO)cc1)CCO`: the composite z-score in test [1] was 0.413; in test [2], -0.0198; in [3] it was -0.305; in [5], 0.701; in test [6], -0.246; in test [7], -0.899. Moreover, the composite z-score in [8] was -0.281; in [9], -0.549; in test [10] it was 1.09. Further, in test [4], the z-score is -0.755 (inactive).
